Here are results for three compounds from PubChem BioAssay AID651871 (Sanford-Burnham Center for Chemical Genomics, 2012).

The assay has as its system HL-1. Description: cardiomyocyte survival under oxidative or metabolic stress – cell-based, panel, H9c2 and HL-1, ATP luminescence, set 2, SAR follow-up (AID 651871).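 Note: cells exposed to stressor for 2 h before ATP readout; reference of the scale not given here.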 Particulars: H9c2/HL-1 cardiomyocytes, 2-deoxyglucose stress, with 2-deoxyglucose, run 15, at 79 µM (top of the series).
Turning to `CCOC(=O)c1cccc(NC(=O)CNC(=O)c2cc(-c3cc(OC)c(OC)c(OC)c3)nc3ccccc23)c1`, the activity (protection/inhibition) stood at 87.5%.

On to `COc1ccc2c(c1OC)C(=O)N1c3ccccc3C(=O)N(Cc3cccc(Cl)c3Cl)C21` (stereo not drawn), for which the activity (protection/inhibition) was -12.5%.

For `COc1ccc2nc(-c3cc(OC)c(OC)c(OC)c3)cc(C(=O)NCC(=O)Nc3ccc(C(C)=O)cc3)c2c1`, the activity (protection/inhibition) is 56%.
